Data reported in the supplement of paper PMC10338343.
± gives the standard deviation. In all, about 3,000 sequences were measured (“pre-steady-state target cleavage rate”: median about 0.0079, highest 2% from about 0.2 on). The full list was thinned out, with the highest values kept by preference.

Test system: MILI (PIWIL2) piRISC loaded with piRNA #2 (26 nt)
Experiment: pre-steady-state target cleavage rate (min^-1); MIWI and MILI are mouse PIWI proteins and EfPiwi is from a freshwater sponge; tags in brackets are library labels; higher = faster piRNA-guided slicing of the target
Settings: guide: piRNA #2 5'p-UUAGGUAACCCAGUAGAUCCAGAGGA; auxiliary factor: 500 nM mouse GTSF1
Method: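 Cleave-'n-Seq: a library of target RNAs (target site embedded in constant flanks, ACAGCATTCCGCGTTAGTGATATCCG... 5' flank; DNA-blocked outside the site) at 0.1 nM was incubated with 1 nM active mouse MILI or MIWI piRISC (synthetic 5'-monophosphorylated piRNA guide) with or without 500 nM mouse GTSF1 at 33 °C for 1 min to 16 h. Uncleaved targets were sequenced and normalised to non-target controls, and the pooled three trials were fitted to a burst-and-steady-state model to give the pre-steady-state cleavage rate (min^-1; k3 is constrained to at most 1e-4). Sequence is the target site only; target names encode pairing extent (gX:gY) and contiguous / 1-mismatch / 2-mismatch / bulge geometry. Fits with R² ≤ 0 are excluded.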

Sequence | pre-steady-state target cleavage rate
CUUAUCCUCUGGUUCUACUGGGAUACCUAA | 0.188 ± 0.078
CUUAUCCUCUGGAUCUACUGGGUUUCCUUA | 0.413 ± 0.15
CUUAAGGAGACCUAGAUGACGGUUACCGAA | < 0.0001
CUUAAGGACUGCAUCUACAGGGUUACCUAA | 0.0435 ± 0.015
CUUAUGCUCUGGAUCUACUGGGUAACCUAA | 0.0539 ± 0.012
CUUAAGGACUGGAUCUACAGGGUUACCAAA | 0.0404 ± 0.0091
CUUAUCCUCUGGAUCUACUGGGUUACGCUAA | 0.174 ± 0.026
CUUAUCCUCUGGAUCUACUGGGUUCCCUAA | 0.321 ± 0.13
CUUAUCCUCUGGAUGUACUGGGUUACCUAA | 0.108 ± 0.022
CUUAUCCUCUGGCUCUACUGGGUUACCUAA | 1.12 ± 0.3
CUUAACCUCUGGAUCUACUGGGUUUGCUAA | 0.305 ± 0.066
CUUAAGCUCUGGUUCUACUGGGUUUCCUAA | 0.219 ± 0.085
CUUAACCUCUGGACCUACUGGGUUACCUAA | 0.0796 ± 0.023
CUUAACCUCUGGACUCUACUGGGUUACCUAA | 0.0674 ± 0.018
CUUAACCUCUCGAUCUACUGGGUAACCUAA | 0.0796 ± 0.017
CUUAACCUCUGGAUCUACUGGGUUACCUUA | 0.111 ± 0.026
CUUAUCCUCUGGAUCAACAGGGUUACCUAA | 0.0724 ± 0.01
CUUAUCCUCUGGAACUACUGGGUUACCAAA | 0.13 ± 0.044
CUUAACCUUGGAUCUACUGGGUUACCUAA | 0.134 ± 0.041
CUUAACGUCUGGAUCUACUGGGUUACCUUA | 0.0827 ± 0.015
CUUAAGCUGACGAUCUACUGGGUUACCUAA | 0.0365 ± 0.015
CUUAUACUCUGGAUCUACUGGGUUACCUAA | 0.0651 ± 0.014
CUUAAGGACAGGAUCUACAGGGUUACCUAA | 0.0375 ± 0.014
CUUAACCUCUGGAUCUACUGGGUUACCUAA [g2:g25:cont:t1A] | 0.101 ± 0.02

Sequence | pre-steady-state target cleavage rate
CUUAACCUCUGGAUUACUGGGUUACCUAA | 0.0792 ± 0.024
CUUAUCCUCUGGAUCUACUGGGUUUACCUAA | 0.107 ± 0.023
CUUAUCCUCUGGAACUACUGGGUUACCUAA | 0.188 ± 0.042
CUUAACCUCUUGGAUCUACUGGGUUACCUAA | 0.245 ± 0.072
CUUAACCUCUGGAUCAACUGGGUUUCCUAA | 0.101 ± 0.038
CUUAUCCUCUGGAUCUACUGGGUUAGCUAA | 0.129 ± 0.025
CUUAAGGAGUGGAUCUACUGGGUUACCUAG [g2:g21:cont:t1G] | 0.0456 ± 0.013
CUUAAGCCUCUGGAUCUACUGGGUUACCUAA | 0.146 ± 0.043
CUUAACCUCUGGCAUCUACUGGGUUACCUAA | 2.04 ± 1.1
CUUAUCCUCAGCAUCUACUGGGUUACCUAA | 0.271 ± 0.06
CUUAUCCUCUGGAUCUAUUGGGUUACCUAA | 0.139 ± 0.036
CUUAGCCUCUGGAUCUACUGGGUUACCUAA | 0.218 ± 0.05
CUUAUCCUCUGGAUCUACUGGGUUACGUAA | 0.0586 ± 0.014
CUUAUCCCUCUGGAUCUACUGGGUUACCUAA | 0.0911 ± 0.022
CUUAUCCUCUGGAUCUACUGGGUUACCAAA | 0.13 ± 0.023
CUUAUGCUCUGGAUCUACUGCGUUACCUAA | 0.0127 ± 0.0036
CUUAACCUCUGGAUCUACUGGGUUAGCCUAA | 0.15 ± 0.035
CUUAUCCUCUGGUUCUACUGGGUUUCCUAA | 2.2 ± 1.7
CUUAUCCUCUGGAGCUACUGGGUUACCUAA | 0.238 ± 0.052
CUUAAGCUCUGGAUCUACUGGGUUAACUAA | 0.095 ± 0.017
CUUAACCUCUGCAUCUACAGGGUUACCUAA | 0.0773 ± 0.014
CUUAUCCACUGGAUCUACUGGGUUUCCUAA | 0.123 ± 0.034
CUUAUCCUCUGGAAUCUACUGGGUUACCUAA | 0.156 ± 0.035
CUUAUCCUCUGCAUCUACUGGGUUACGUAA | 0.483 ± 0.2

Sequence | pre-steady-state target cleavage rate
CUUAACCACUGCAUCUACUGGGUUACCUAA | 0.0927 ± 0.018
CUUAAGCUCUGGAUUACUGGGUUACCUAA | 0.0142 ± 0.0047
CUUAUCCUCUGGAUCUACUGGGUUACCUAA [g2:g26:cont:t1A] | 0.125 ± 0.023
CUUAAGCUCUGGAUCUAAUGGGUUACCUAA | 0.0186 ± 0.0042
CUUAUCCUCUAGAUCUACUGGGUUACCUAA | 0.224 ± 0.034
CUUAAGCUCUGGAUCCACUGGGUUACCUAA | 0.0284 ± 0.0092
CUUAUCCUCUGAAUCUACUGGGUUACCUAA | 0.109 ± 0.023
CUUAAGGAGAGGAAUCUACUGGGUUACCUAA | 0.00399 ± 0.0036
CUUAAGGACUGGAUCUAUUGGGUUACCUAA | 0.0187 ± 0.0078
CUUAAGGUCUGCAUCUACUGGGUUACCUAA | 0.0733 ± 0.018
CUUAUCCUCUGGAUCACUGGGUUACCUAA | 0.0129 ± 0.0061
CUUAAGCUCAGGAUCUACUGGGUAACCUAA | 0.0259 ± 0.0088
CUUAUCCUCUGGAUCUACUGGGUAUGCUAA | 0.092 ± 0.023
CUUAACCUCUGGAUCUACUGGGUUAACCUAA | 0.115 ± 0.024
CUUAAGCUCUGGAUCUACCGGGUUACCUAA | 0.0213 ± 0.0061
CUUAAGCUCUGGAUCUACUGGGUUCCCUAA | 0.0477 ± 0.017
CUUAAGCUCUGGAUGUACUGGGUUUCCUAA | 0.0435 ± 0.021
CUUAAGGUCUGGGUCUACUGGGUUACCUAA | 0.0913 ± 0.015
CUUAACCUCUGGAUUCUACUGGGUUACCUAA | 0.273 ± 0.093
CUUAUCCUCUGGAUCUACUGGGUUUCCUAA | 0.252 ± 0.072
CUUAACCUCUGGAUCUUCUGGGUUACCUAA | 0.0795 ± 0.017
CUUAACCUCUGGCUCUACUGGGUUACCUAA | 0.8 ± 0.2
CUUAUCCUCUGGAUCUACUGGGUUCACCUAA | 0.0872 ± 0.017
CUUAAGCUCUGGCUCUACUGGGUUACCUAA | 0.163 ± 0.034
